Screening data deposited in PubChem by National Center for Advancing Translational Sciences (NCATS).
Hits are enriched below; roughly 5.7% of the tested compounds scored in any of these assays.
HT1080 IDH1KD tx = HT-1080 IDH1 knockdown cell toxicity (counter line). 2% of 360,000 active. Potency, µM (titrated, usually from 46.1 µM), for inactives: top-dose activity, negative = toxicity, actives largely listed as cytotoxic. AID 686971. HT-1080 IDH1 knockdown viability, ATP luminescence, 48 h;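 further: 0% = DMSO wells and -100% = cell-free medium wells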
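Assay cells: HT-1080 with IDH1 knockdown, 750 per well, RPMI/5% FBS. Exposure: 48 h at 37 °C following 2 h pre-incubation. Read: CellTiter-Glo luminescence; fitted concentration-response, curve class assigned.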
KB-V1 cytotox = kills drug-selected multidrug resistant KB-V1 cells. KB-V1 MDR cells viability, CellTiter-Glo, 72 h. Potency, µM (highest dose often 46.1 µM), hits mostly cytotoxic. 3.4% of 400,000 active. AID 1347076; further: nearly all actives have a fitted effect of over 60% in size
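Following 72 h at 37 degrees C with compound, KB-V1 cell viability was read by CellTiter-Glo luminescence, medium being phenol-red-free DMEM plus 10% FBS; concentration-response parameters came from normalized, curve-fitted qHTS data.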
HT1080NT lethal = kills 2HG-producing HT-1080-NT fibrosarcoma cells; 1.6% of 360,000 active; AID 686970; HT-1080-NT fibrosarcoma viability, CellTiter-Glo ATP luminescence, 48 h; Potency, µM (doses to about 46.1 µM), for the others: top-dose activity, negative = less viability, usual class: cytotoxic;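 further: NT is the 2HG producing partner of a matched IDH1 knockdown line; 0% = DMSO-treated cells and -100% = media-only wells without cells; nearly all actives have a fitted effect of over 55% in size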
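Toxicity toward the 2HG-producing NT line was scored as %Activity, normalised to DMSO and no-cell wells, from CellTiter-Glo luminescence after 48 hours' treatment.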
KB-3-1 tox = KB-3-1 parental cell cytotoxicity; 1.4% of 400,000 active; Potency, µM (titrated, usually from 46.1 µM), hits mostly cytotoxic; KB-3-1 viability, CellTiter-Glo ATP luminescence, 72 h; further: nearly all actives have a fitted effect of over 60% in size
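Parental KB-3-1 viability, qHTS format: 72 h compound exposure, 37 °C; CellTiter-Glo; media-only wells and DMSO plates as controls; concentration-effect fits on corrected data.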
* = called active by the depositor. The call rests on the fitted dose curve; in most records, active means well fitted curve in the direction sought with a large enough effect; inconclusive means small, poorly fitted or top-dose-only effect, or another doubt; inactive means no such curve, though single readings can be large; an effect the other way counts as inactive or inconclusive. Unless noted, on the % scale 0 is the no-effect control and ±100 the full control effect; potency means the concentration at half of the fitted maximal effect.

How did CCn1nc(C)cc1C(=O)Sc1ccc(Cl)cc1Cl do in these assays?
HT1080 IDH1KD tx: inconclusive; KB-V1 cytotox: inconclusive; HT1080NT lethal: inconclusive; KB-3-1 tox: inactive

What do the screens show for `Cn1c(SCC(=O)c2ccc(F)cc2)nnc1-c1ccccc1Br`?
KB-V1 cytotox: 23µM*; KB-3-1 tox: inconclusive

Results for O=C(NCCN1C(=O)S/C(=C\c2ccc(Cl)c([N+](=O)[O-])c2)C1=O)C1=COCCO1 ?
HT1080 IDH1KD tx: inconclusive; KB-V1 cytotox: inactive; HT1080NT lethal: 15µM*; KB-3-1 tox: inconclusive

Results for O=C(Cn1ncc2c3ccccc3n(Cc3ccccc3)c2c1=O)N1CCN(c2ncccn2)CC1 ?
HT1080 IDH1KD tx: -24%; KB-V1 cytotox: 5.2µM*; HT1080NT lethal: -7%; KB-3-1 tox: inconclusive

Results for O=C1CC(c2ccccc2F)c2cc3c(cc2N1)CCC3 (configuration not stated) ?
HT1080 IDH1KD tx: 0.89µM*; KB-V1 cytotox: 13µM*; HT1080NT lethal: 1.6µM*; KB-3-1 tox: 8.2µM*

How did COc1cc(CC(=O)N2c3ccccc3N=C(c3ccccc3)C2C(=O)NCc2ccccc2)cc(OC)c1 (configuration not stated) do in these assays?
HT1080 IDH1KD tx: -14%; KB-V1 cytotox: inconclusive; HT1080NT lethal: -15%; KB-3-1 tox: inactive

What do the screens show for `COc1ccc(OC)c(NC(=O)c2cn(CC(C)C)c(=O)c3cc(OC)c(OC)cc23)c1`?
KB-V1 cytotox: inactive; KB-3-1 tox: inactive

How did Cc1ccc(S(=O)(=O)CC(CN2CCOCC2)N2CCOCC2)cc1 (configuration not stated) do in these assays?
HT1080 IDH1KD tx: 19%; KB-V1 cytotox: inactive; HT1080NT lethal: -1%; KB-3-1 tox: inactive

Results for COc1ccc(-c2ccc3ncnc(NCCc4cnc[nH]4)c3c2)cc1OC ?
KB-V1 cytotox: inactive; KB-3-1 tox: inconclusive

Results for CCC1=Nc2cc(C(=O)NCc3ccccc3Cl)ccc2Sc2ccc(C)cc21 ?
KB-V1 cytotox: inconclusive; KB-3-1 tox: 3.7µM*

Results for OC(COC(c1ccc(Cl)cc1)c1ccc(Cl)cc1)CN1CCc2ccccc2C1 (configuration not stated) ?
HT1080 IDH1KD tx: inconclusive; KB-V1 cytotox: inactive; HT1080NT lethal: 21µM*; KB-3-1 tox: inactive

Results for NC(=S)N=Nc1c(O)n(CCCl)c2ccccc12 ?
HT1080 IDH1KD tx: 1%; KB-V1 cytotox: inconclusive; HT1080NT lethal: -3%; KB-3-1 tox: inconclusive

What do the screens show for `COc1ccc(-c2nc(CCl)cs2)cc1`?
HT1080 IDH1KD tx: 1%; KB-V1 cytotox: inactive; HT1080NT lethal: -5%; KB-3-1 tox: inactive

Results for COc1ccc(-c2csc(NC(=S)NC(=O)/C=C/c3ccccc3)n2)cc1Br ?
HT1080 IDH1KD tx: -19%; KB-V1 cytotox: 12µM*; HT1080NT lethal: -16%; KB-3-1 tox: inconclusive

How did Cc1cccc(N2CCN(C(=O)CCN3C(=S)NC(C)(C)CC3C)CC2)c1C (configuration not stated) do in these assays?
HT1080 IDH1KD tx: -17%; KB-V1 cytotox: 4.1µM*; HT1080NT lethal: -26%; KB-3-1 tox: inactive

What do the screens show for `CCOc1ccc(-c2nc3c(c(SCC(=O)N4CCCCC4)n2)Cc2cccc(OC)c2O3)cc1`?
KB-V1 cytotox: inactive; KB-3-1 tox: inactive

How did CCCCOc1ccc(CC(N)=O)cc1 do in these assays?
HT1080 IDH1KD tx: 19%; HT1080NT lethal: 16%

Results for CC(C)(C)c1ccc(/C=N/Nc2nncn2N)cc1 ?
HT1080 IDH1KD tx: inconclusive; KB-V1 cytotox: inactive; HT1080NT lethal: -20%; KB-3-1 tox: inactive

What do the screens show for `COc1cc(C(=O)/C=C/Nc2ccc(NC(C)=O)cc2)cc(OC)c1OC`?
HT1080 IDH1KD tx: 18µM*; KB-V1 cytotox: 21µM*; HT1080NT lethal: inconclusive; KB-3-1 tox: inactive

Results for Fc1ccccc1CNc1nc(NCC2CC2)nc2ccsc12 ?
HT1080 IDH1KD tx: 21µM*; KB-V1 cytotox: inactive; HT1080NT lethal: 23µM*; KB-3-1 tox: inactive

What do the screens show for `COc1ccc(CN(C)C(=O)C(Cc2ccccc2)NC(=O)c2ccccc2)cc1F` (configuration not stated)?
HT1080 IDH1KD tx: -25%; KB-V1 cytotox: inconclusive; HT1080NT lethal: -14%; KB-3-1 tox: inconclusive

Results for Cc1cc(C)n(S(=O)(=O)/C=C/c2ccccc2)n1 ?
HT1080 IDH1KD tx: inconclusive; KB-V1 cytotox: inconclusive; HT1080NT lethal: 2.8µM*; KB-3-1 tox: inconclusive
